Measured values published in the supplement of paper PMC4709259.
Counter-ions that a name gives are not always drawn. ± gives the standard deviation.

Assays:
Jurkat [1] = assay: mean cell size (FSC-A) relative to DMSO control (fraction of control); higher = larger cells; conditions: 48 h
How it was run: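 Jurkat cells at 600 cells/µl were incubated for 1 h and then treated for 48h with the Enzo Screen-Well FDA Approved Drug Library v2.0 at 25µM, with DMSO at 0.9% (v/v) final. Compounds that reduced counts below 20% of controls were retested in 10-fold dilutions down to 25nM. Cell count and mean cell size, taken as forward scatter area, were measured by flow cytometry relative to solvent-only controls. Each plate carried 6-12 controls, and values are means of 3 biological replicates.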

Jurkat [2] = assay: cell count relative to DMSO control (fraction of control); higher = more cells (less growth inhibition); conditions: 48 h

Compound | mean cell size (Jurkat [1]) | cell count (Jurkat [2])
CCN(Cc1ccncc1)C(=O)C(CO)c1ccccc1 (stereo not given) [Tropicamide] (concentration: 25 µM) | 0.973 ± 0.019 | 0.925 ± 0.05
Cc1ccc(C(=O)c2ccc(CC(=O)O)n2C)cc1 [Tolmetin·Na] (concentration: 25 µM) | 0.964 ± 0.035 | 0.912 ± 0.11
CN(CCOc1ccc(NS(C)(=O)=O)cc1)CCc1ccc(NS(C)(=O)=O)cc1 [Dofetilide] (concentration: 25 µM) | 0.962 ± 0.015 | 0.872 ± 0.084
CC(CN1c2ccccc2Sc2ccccc21)N(C)C (stereo not given) [Promethazine·HCl] (concentration: 25 µM) | 0.994 ± 0.023 | 0.717 ± 0.16
COCCCC/C(=N\OCCN)c1ccc(C(F)(F)F)cc1 [Fluvoxamine Maleate] (concentration: 25 µM) | 0.973 ± 0.046 | 0.866 ± 0.083
COc1ccc2cc([C@H](C)C(=O)O)ccc2c1 [Naproxen] (concentration: 25 µM) | 0.941 ± 0.041 | 0.661 ± 0.1
C=C(c1ccc(C(=O)O)cc1)c1cc2c(cc1C)C(C)(C)CCC2(C)C [Bexarotene] (concentration: 2.5 µM) | 0.942 ± 0.017 | 0.955 ± 0.09
CCN(CC)CCNC(=O)c1cc(Cl)c(N)cc1OC [Metoclopramide·HCl] (concentration: 25 µM) | 0.951 ± 0.018 | 0.758 ± 0.16
CC#C[C@]1(O)CC[C@H]2[C@@H]3CCC4=CC(=O)CCC4=C3[C@@H](c3ccc(N(C)C)cc3)C[C@@]21C [Mifepristone] (concentration: 25 µM) | 0.903 ± 0.021 | 0.424 ± 0.054
CC(=O)Oc1ccccc1C(=O)Nc1ncc([N+](=O)[O-])s1 [Nitazoxanide] (concentration: 2.5 µM) | 0.9325 ± 0.0054 | 0.862 ± 0.091
